Results taken from PubChem BioAssay (NCI).
Compounds without any hit were thinned out: in the full panel of roughly 79,000, 15% have a hit. No stated cut-off is given here; in the data, active means growth inhibition above about 70%; inactive means the rest. Where a SMILES comes first, the peptide text is derived from it. The star is where a group is joined. Boc = CC(C)(C)OC(=O)*

Assays:
[1] = NCI Yeast Anticancer Drug Screen. Data for the rad50 strain (AID 155);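 further: 0% = growth of vehicle-only cultures of the same strain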; conditions: S. cerevisiae rad50 strain growth inhibition; at 50.0 µM; active compounds read high
How it was run: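 Yeast carrying a defined DNA repair defect were exposed to test compounds, and growth was compared with vehicle-treated controls to give percent inhibition.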

[2] = NCI Yeast Anticancer Drug Screen. Data for the mec2-1 strain (AID 157); conditions: S. cerevisiae mec2-1 strain, at 50.0 µM, active compounds read high
How it was run: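 Growth inhibition is read against vehicle-treated controls after compound exposure of the mec2-1 yeast strain, which is defective in DNA damage repair or cell cycle control.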

[3] = NCI Yeast Anticancer Drug Screen. Data for the sgs1 mgt1 strain (AID 161);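 further: 0% = growth of cultures given vehicle only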; conditions: S. cerevisiae sgs1 mgt1 strain, at 50.0 µM, active compounds read high
How it was run: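 Percent growth inhibition was derived by comparing compound-exposed mutant yeast with vehicle-exposed cultures. The strain carries alterations in DNA damage repair.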

[4] = NCI Yeast Anticancer Drug Screen. Data for the cln2 rad14 strain (AID 165);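 further: 0% = growth equal to vehicle treated cultures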; conditions: S. cerevisiae cln2 rad14 strain, at 50.0 µM, active compounds read high
How it was run: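 Growth inhibition, relative to vehicle-treated controls, is the read-out. The test organism is a yeast strain with defined genetic alterations, cln2 rad14.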

[5] = NCI Yeast Anticancer Drug Screen. Data for the bub3 strain (AID 167); conditions: S. cerevisiae bub3 mutant strain, at 50.0 µM, active compounds read high
How it was run: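 Compounds were applied to a genetically altered yeast strain carrying a cell-cycle control defect. Growth inhibition was scored against vehicle-treated controls.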

[6] = NCI Yeast Anticancer Drug Screen. Data for the mlh1 rad18 strain (AID 175); conditions: S. cerevisiae mlh1 rad18 strain growth inhibition; at 50.0 µM; active compounds read high
How it was run: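 Cells of a genetically altered yeast strain, deficient in DNA damage repair, were treated with compound. Their growth was then compared with that of vehicle-treated cultures to give inhibition.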

Measured: growth inhibition

CCC(=O)OC1C(OC2C(C)C(OC3CC(C)(OC)C(O)C(C)O3)C(C)C(=O)OC(CC)C(C)(O)C(O)C(C)C(=O)C(C)CC2(C)O)OC(C)CC1N(C)C (stereo not drawn)
inactive: [1] -18.1% | [2] -28.1% | [3] -31.2% | [4] 5.7% | [5] -3% | [6] -76.8%

O=C1C(OC(=O)c2ccccc2)=C(c2ccc(O)cc2)C(=O)C(OC(=O)c2ccccc2)=C1c1ccc(O)cc1
inactive: [1] 24.1% | [2] 0.45% | [3] 5.55% | [4] 9.75% | [5] 17.2% | [6] -44.6%

CCCC(=O)N[C@H]1C2C3CC4C5CC(C42)C1(C)C53 (stereo partly drawn)
inactive: [1] -5.3% | [2] -17.4% | [3] 3.8% | [4] 10.3% | [5] 7.25% | [6] -17.2%

Cc1nn(-c2nc(-c3ccc(Br)cc3)cs2)c(C)c1C
inactive: [1] 12.9% | [2] -4.9% | [3] -9.95% | [4] 9.6% | [5] 5.65% | [6] 3.45%

c1ccc(CCc2ccncc2)cc1
inactive: [1] -3.05% | [2] -22.6% | [3] -8.35% | [4] -26.5% | [5] 3.6% | [6] -13.3%

O=[N+]([O-])c1ccc(N/N=C2\CCC3CC23)c([N+](=O)[O-])c1 (stereo not drawn)
inactive: [1] 1% | [2] -15.2% | [3] -2.15% | [4] -1.35% | [5] -0.55% | [6] -21.9%

O=C(Nc1ccccc1)c1nn(-c2cc(S(=O)(=O)O)c([N+](=O)[O-])cc2Cl)[n+](-c2cc(S(=O)(=O)[O-])c([N+](=O)[O-])cc2Cl)n1
inactive: [1] -4.45% | [2] -3.25% | [3] -25.1% | [4] -26.8% | [5] -23.6% | [6] 2.3%

COC(=O)C(Cc1c[nH]c2ccccc12)NC(=O)C(Cc1c[nH]c2ccccc12)NC(=O)C(Cc1c[nH]c2ccccc12)NC(=O)C(Cc1c[nH]c2ccccc12)NC(=O)OC(C)(C)C (stereo not drawn) (Boc-WWWW-OMe; configuration not given here)
inactive: [1] 3.35% | [2] -4.65% | [3] -2.05% | [4] 23.4% | [5] 4.65% | [6] 6.2%

O=C(/C=C(\C(=O)c1ccccc1)c1ccccc1)c1ccc(-c2ccccc2)cc1
inactive: [1] 8.2% | [2] -2.35% | [3] -3.15% | [4] -6.9% | [5] -3.45% | [6] -16.9%

COc1ccc2c(c1)CCCN2C(N)=Nc1ccc([N+](=O)[O-])cc1
inactive: [1] -4.2% | [2] -4.4% | [3] -1.45% | [4] -55.8% | [5] -1.95% | [6] -7.7%

COc1ccc(Br)c(C=O)c1NC(C)=O
inactive: [1] 22.7% | [2] 11.4% | [3] 38.1% | [4] -1.3% | [5] -8.25% | [6] -4.1%

O=C1/C(=C/c2ccc(Cl)cc2)Oc2ccccc21
inactive: [1] -31.4% | [2] -7.05% | [3] -18.9% | [4] 1.4% | [5] -8.1% | [6] -19.6%

CC(=O)ON(C(C)=O)c1ccc(C(N)=O)cc1
inactive: [1] -16.6% | [2] 6.8% | [3] -13.2% | [4] 6.25% | [5] -15.3% | [6] -71.5%

CCC1SC(N)=NC1=O (stereo not drawn)
inactive: [1] 16.1% | [2] 9.65% | [3] 24.7% | [4] 20.4% | [5] 10.2% | [6] 5.55%

CO/N=C1\CC(NC(=O)CNC(=O)OC(C)(C)C)c2ccsc21 (stereo not drawn)
inactive: [1] 1.45% | [2] 5.9% | [3] 6.6% | [4] 4.3% | [5] -1.7% | [6] 28.4%

N/N=C(\C(=O)Nc1ccc(Cl)cc1Cl)C(c1cnc2ccccc2n1)[N+](=O)[O-] (stereo not drawn)
inactive: [1] 12.5% | [2] -21.9% | [3] -3.6% | [4] -20.6% | [5] -9.45% | [6] 0.45%

O=C(C[n+]1ccccc1)NNC(=O)/C(=C/c1ccc2c(c1)OCO2)NC(=O)c1ccccc1
inactive: [1] -5.95% | [2] 3.4% | [3] -13.7% | [4] 21.3% | [5] -3.95% | [6] 10.1%

O=[N+]([O-])c1ccc(-n2cnc3c(Cl)ncnc32)cc1
inactive: [1] 1.2% | [2] 35.9% | [3] 14.6% | [4] -0.55% | [5] 28.4% | [6] 0.6%

CC(C)(C)SC(=S)SCC(=O)c1cc2cc(Br)ccc2o1
inactive: [1] -19.7% | [2] -25.6% | [3] -11.5% | [4] -3.25% | [5] -16.9% | [6] -8.5%

N#CC1C(=O)NC(=O)C(C#N)C1C1C(=O)NC2CCCCC21 (stereo not drawn)
inactive: [1] 41.2% | [2] 5% | [3] 17.2% | [4] 23.2% | [5] 11.1% | [6] 32.8%

O=Cc1c(O)nc[nH]c1=O
inactive: [1] -23.9% | [2] -27.9% | [3] -4.15% | [4] 6.75% | [5] -13.4% | [6] -7.7%

COC(=O)C1CCC(/C(C#N)=C2/CCC(C(=O)OC)[N-]2)=N1.COC(=O)C1CCC(/C(C#N)=C2/CCC(C(=O)OC)[N-]2)=N1.[Cu+2] (stereo not drawn)
inactive: [1] -13.8% | [2] -24.2% | [3] 3.5% | [4] -43.3% | [5] -24.5% | [6] 11.2%

CN(C)C(=O)C1(C)CC2CCC1C2 (stereo not drawn)
inactive: [1] -2.25% | [2] -15.3% | [3] -8.65% | [4] 13.9% | [5] 2.8% | [6] -0.75%

CC(=O)[O-].O=S(=O)(Nc1ncccn1)c1ccc(N=Cc2ccccc2O)cc1.O=S(=O)(Nc1ncccn1)c1ccc(N=Cc2ccccc2O)cc1.[Co+2]
inactive: [1] 25.4% | [2] 23.2% | [3] 26.6% | [4] 27.7% | [5] 32.2% | [6] 25.1%

CC(=O)NNc1nc(C)c(C(/C=C/c2ccc([N+](=O)[O-])cc2)=N/NC(N)=O)s1
inactive: [1] 23.6% | [2] -12.7% | [3] 24.2% | [4] 16.6% | [5] 8.75% | [6] 10.3%

COc1ccc(COC(=O)Nc2cccc(Cl)c2)cc1OC
inactive: [1] -11.5% | [2] 30% | [3] 20.1% | [4] -24.2% | [5] 30.8% | [6] 35.8%

Cc1cccc(C(=O)O)c1[N+](=O)[O-]
inactive: [1] 10.4% | [2] 1.05% | [3] -8.25% | [4] -8.35% | [5] -14% | [6] 7.1%

ClCC1COC(CCc2ccccc2)O1 (stereo not drawn)
inactive: [1] 18.4% | [2] -3.5% | [3] -10.9% | [4] 64.2% | [5] 3.1% | [6] 7.7%

CCC(=N\NC(N)=S)/C(C)=N/O
inactive: [1] -2.35% | [2] 6.3% | [3] 19.4% | [4] 15.2% | [5] 14.3% | [6] 16.3%

Cc1ccc(N=Nc2c(O)c3ccccc3[nH]c2=O)c(S(=O)(=O)N(C)C)c1
inactive: [1] 29.7% | [2] -24.2% | [3] -24.9% | [4] 29.6% | [5] -27.2% | [6] -17.5%

CN(C)C(=S)/N=c1\ssc(=S)n1C1CCCCC1
inactive: [1] -22.1% | [2] 2.55% | [3] 6.45% | [4] -49.6% | [5] 25.7% | [6] -11.5%

COc1cc(C)cc(C(=O)C2=NNCC2c2ccccc2)c1O (stereo not drawn)
inactive: [1] 23.1% | [2] 19.4% | [3] 26.8% | [4] 10.9% | [5] 17.1% | [6] 16.2%

CCN(CC)CCOc1ccc(OC)cc1
inactive: [1] -8.7% | [2] -0.6% | [3] -9.55% | [4] -35.2% | [5] -5.2% | [6] -0.8%

CN(C)CC1CCCC/C1=N/OC(=O)c1ccc(Cl)cc1 (stereo not drawn)
inactive: [1] 0.15% | [2] 2.1% | [3] 10.9% | [4] 11.4% | [5] -4.6% | [6] 13.7%

C=C1CC(C)(COc2cc(=O)oc3ccccc23)OC1=O (stereo not drawn)
inactive: [1] 51% | [2] 30.3% | [3] 53.2% | [4] 38.5% | [5] 25.6% | [6] 40.5%

O=C1NCCN(CCc2ccccc2)C1c1ccccc1 (stereo not drawn)
inactive: [1] -9.6% | [2] 0.95% | [3] -8.85% | [4] -31.9% | [5] 15% | [6] -6.05%

O=C(O)C1CCCN1/N=C/c1cccc([N+](=O)[O-])c1 (stereo not drawn)
inactive: [1] -11.1% | [2] -1.3% | [3] 9.1% | [4] -5.4% | [5] 24.6% | [6] -11.3%

N#CC1(Nc2ccc(-c3ccc(NC4(C#N)CCCC4)cc3)cc2)CCCC1
inactive: [1] 40.8% | [2] -16.4% | [3] -36.5% | [4] -40.9% | [5] -2.55% | [6] 21.1%
